Each compound was assayed against Chromo domain-containing protein 1 (Saccharomyces cerevisiae (strain ATCC 204508 / S288c) (Baker's yeast)) (UniProt P32657) (assay: ScCHD-1 Enzyme Inhibition Assay). Conditions: 30 µM.
Chain of Chromo domain-containing protein 1 (Saccharomyces cerevisiae (strain ATCC 204508 / S288c) (Baker's yeast)) (P32657 whole entry, the tested form may be a part): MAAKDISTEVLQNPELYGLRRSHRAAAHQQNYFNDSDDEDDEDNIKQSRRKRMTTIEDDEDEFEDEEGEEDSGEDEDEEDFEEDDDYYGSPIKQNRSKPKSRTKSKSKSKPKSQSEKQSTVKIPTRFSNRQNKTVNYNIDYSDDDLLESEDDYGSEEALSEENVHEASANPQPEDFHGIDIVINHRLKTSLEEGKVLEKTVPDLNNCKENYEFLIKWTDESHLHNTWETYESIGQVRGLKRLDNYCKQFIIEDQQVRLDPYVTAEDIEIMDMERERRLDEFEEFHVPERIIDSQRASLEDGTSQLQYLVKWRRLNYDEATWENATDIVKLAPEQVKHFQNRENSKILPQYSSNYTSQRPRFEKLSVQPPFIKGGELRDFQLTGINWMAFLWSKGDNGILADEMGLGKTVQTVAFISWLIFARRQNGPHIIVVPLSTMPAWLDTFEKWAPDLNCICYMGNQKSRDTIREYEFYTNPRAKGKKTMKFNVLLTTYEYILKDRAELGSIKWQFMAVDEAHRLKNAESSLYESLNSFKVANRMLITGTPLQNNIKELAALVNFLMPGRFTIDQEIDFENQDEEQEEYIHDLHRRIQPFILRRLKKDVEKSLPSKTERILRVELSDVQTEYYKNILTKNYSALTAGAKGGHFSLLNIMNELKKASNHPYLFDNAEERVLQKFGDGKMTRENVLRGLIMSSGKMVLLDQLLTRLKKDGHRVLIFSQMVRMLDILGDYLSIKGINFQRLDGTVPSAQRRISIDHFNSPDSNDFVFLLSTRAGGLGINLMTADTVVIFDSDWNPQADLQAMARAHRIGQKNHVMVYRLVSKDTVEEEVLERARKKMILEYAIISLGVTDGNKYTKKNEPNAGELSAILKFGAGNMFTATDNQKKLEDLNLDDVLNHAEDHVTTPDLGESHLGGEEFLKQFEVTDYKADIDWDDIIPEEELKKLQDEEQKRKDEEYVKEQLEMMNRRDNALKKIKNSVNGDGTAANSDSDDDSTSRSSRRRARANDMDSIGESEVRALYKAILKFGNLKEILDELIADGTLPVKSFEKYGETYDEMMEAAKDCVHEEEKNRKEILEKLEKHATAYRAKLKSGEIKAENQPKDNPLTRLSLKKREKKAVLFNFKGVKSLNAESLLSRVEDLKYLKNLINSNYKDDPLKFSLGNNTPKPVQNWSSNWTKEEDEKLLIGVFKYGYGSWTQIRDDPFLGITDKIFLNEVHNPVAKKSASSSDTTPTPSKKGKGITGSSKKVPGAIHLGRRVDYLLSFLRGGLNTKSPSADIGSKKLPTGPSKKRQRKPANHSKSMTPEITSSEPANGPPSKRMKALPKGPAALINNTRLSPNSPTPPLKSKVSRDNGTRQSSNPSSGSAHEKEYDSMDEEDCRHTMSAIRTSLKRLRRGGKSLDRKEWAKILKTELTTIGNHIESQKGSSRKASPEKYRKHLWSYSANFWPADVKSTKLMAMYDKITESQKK
Format: functional
Design: scale not given: in the data most compounds retested in dose-response had high values
In the case of `Cc1cccc2cc(CNCCCN3CCOCC3)c(=O)[nH]c12`, the Percent Effect is reported as -27.6%. Work on `CC(C)N(C)C(=O)C1=NOC2(CCN(C(=O)c3ccncc3)C2)C1` (stereo not given) yielded a Percent Effect of -0.614%. Compound `Cc1cnn(CC(C)NCc2ccc(-n3cccn3)cc2)c1` (stereo not given) has a Percent Effect of -18.2%. `Cc1nc(C)n(C2CCCN(C(=O)Cc3cccnc3)C2)n1` (stereo not given) was tested, and the Percent Effect was -2.33%. Compound `CN(C)C(=O)CN1CCCCC1c1nc(N)ncc1-c1cccc(F)c1` (stereo not given) has a Percent Effect of -4.14%. With `O=C(C1CC1)N1CCN(Cc2coc(-c3ccc(Cl)cc3)n2)CC1` the Percent Effect was -5.59%. In the case of `CN(CCNC(=O)N1CCN(Cc2ccon2)CC1)C1CCCC1`, the Percent Effect is reported as -1.28%. Compound `c1csc(N2CCCN(Cc3nc(C4CC4)no3)CC2)n1` has a Percent Effect of 5.76%. With `N#Cc1ccc(C(=O)N2CC[C@H]3[C@@H]2CCC(=O)N3c2cccnc2)cc1` the Percent Effect was -4.36%. Work on `Cc1nn(C)c(C)c1C1CCCN1C(=O)c1ccc(Cl)o1` (stereo not given) yielded a Percent Effect of 1.72%. Work on `Cc1nccn1-c1cc(CNC(=O)c2ccccn2)ccn1` yielded a Percent Effect of -4.24%. In the case of `O=C1COc2c(cccc2C(=O)N2CCCCC2Cn2cccn2)N1` (stereo not given), the Percent Effect is reported as -12.7%. Compound `Cc1cc(C)n(CC2CCCN2CC(=O)N(C)C)n1` (stereo not given) has a Percent Effect of -0.0682%. `CC(C)(C)C(=O)NCCc1ccn(-c2ccccc2)n1` was tested, and the Percent Effect was -30%. `CC(C)C(NC(=O)NCCNc1ccccn1)c1cccs1` (stereo not given) gave a Percent Effect of -7.99%. In the case of `Cc1ccc(CN2CCCC3(COCCN(Cc4c[nH]nn4)C3)C2)o1` (stereo not given), the Percent Effect is reported as -3.22%. `CCNC(c1ccc(OC)cc1)c1cccnc1` (stereo not given) showed a Percent Effect of -10.2%. `CCN(CC1CCCO1)C(=O)Nc1cc(OC)c(OC)cc1C` (stereo not given) gave a Percent Effect of -9.07%. Work on `Cc1cc(C2CCCN2C(=O)c2cc3c(s2)CCC3)on1` (stereo not given) yielded a Percent Effect of -7.02%. Compound `COc1ccccc1[C@@H]1CN(C(=O)c2csc(C)n2)C[C@H]1C(=O)O` has a Percent Effect of -3.19%. With `CCc1ccc(CN2CCC3(CC2)CC(N2CCN(C)CC2)CO3)cc1` (stereo not given) the Percent Effect was 14%. For `Cc1ccc(C(=O)NC(C)CN2CCCC2=O)c(=O)[nH]1` (stereo not given), the Percent Effect was -0.198%. `CCc1nnc2n1CCN(C(=O)c1cc3ccc(F)cc3nc1C)C2` gave a Percent Effect of -6.09%. For `CC(C)n1ccnc1C1CCN(Cc2ccc(Cl)c(F)c2)CC1`, the Percent Effect was 0.763%. In the case of `CC(C)c1ncc2c(n1)CN(Cc1ccc(C(N)=O)cc1)CC2`, the Percent Effect is reported as -14.2%. Compound `COc1cccc2c1ccn2CCC(=O)NCCCC(=O)O` has a Percent Effect of -9.24%. `CN(C(=O)c1ccccn1)c1nc2c(s1)CCc1c-2cnn1C` was tested, and the Percent Effect was -15.7%. In the case of `Cc1ccc2c(c1)OCCCC2NCc1nnc2n1CCCCC2` (stereo not given), the Percent Effect is reported as -11.7%. Compound `CC(C)c1noc(CN2CCN(C(=O)c3ccccc3F)CC2)n1` has a Percent Effect of 0.419%. `O=C(c1ccc[nH]1)N1CCC(c2nccn2Cc2ccncc2)CC1` was tested, and the Percent Effect was -6.61%. With `O=S(=O)(Nc1cnn(C2CCOCC2)c1)c1ccc(F)c(F)c1` the Percent Effect was -2.49%. With `CN(C)C(CNC(=O)c1cccc(-n2cnnn2)c1)c1ccccc1Cl` (stereo not given) the Percent Effect was -3.4%. `CC(O)CN1CCN(C(=O)c2ccc(Br)o2)CC1` (stereo not given) was tested, and the Percent Effect was -12.7%. Work on `CC(NC1(CNC(=O)CC(C)(C)C)CCOCC1)c1ccccc1` (stereo not given) yielded a Percent Effect of -2.98%. Work on `CC(=O)N1CC(=O)N(c2ccccc2)CC12CCN(Cc1nccs1)C2` (stereo not given) yielded a Percent Effect of -7.28%. `CN(C)CC1CN(Cc2csc(C3CCCC3)n2)CCO1` (stereo not given) gave a Percent Effect of 4.62%. `Cc1cccc2nc(C(=O)N3CCC(Nc4cccnn4)CC3)cn12` showed a Percent Effect of -18.7%. Compound `O=C(CCNc1ncccn1)N1CCCC(n2ccnc2)C1` (stereo not given) has a Percent Effect of -20.9%. `CC(=O)N1CC(=O)N(c2cnn(C)c2)CC12CCN(CC1CC1)C2` (stereo not given) was tested, and the Percent Effect was -0.193%. In the case of `COCCNC(=O)c1cc2c(s1)CCN2C(=O)c1ccccc1`, the Percent Effect is reported as 6.46%.
